Source: PubChem
CHT PAM: allosterically activates the human high affinity choline transporter; CHT-expressing cells, membrane potential dye, choline EC20; active compounds read high; LV-AA mutant CHT in HEK293 cells; B-score at 10 µM; actives 0.49% (n = 310,000);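 active = initial fluorescence not abnormally high and integrated response B-score, plate-corrected, over 3 SD above library mean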
CHT inh: human CHT choline transport inhibition; B-score at 10 µM; actives 0.86% (n = 310,000); CHT-expressing cells, membrane potential dye, choline response; active compounds read low; AID 488975; Q9GZV3;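 active = B-score over 3 SD under the library average, and starting fluorescence ratio not unusually high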;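 note: choline stimulus applied at its EC90 after an EC20 pre-addition; B-score computed on integrated fluorescence ratio after choline addition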
ALR inh: blocks human ALR sulfhydryl oxidase activity. P55789. purified ALR, DTT oxidation, H2O2 HRP-luminol luminescence. inhibition, % (no concentration beside the values). actives 3.8% (n = 290,000). AID 485317;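 active = mean replicate inhibition above about 79%, with every replicate also reaching it, limit read from the data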
PREPL inhibitor: inhibitors of human prolyl oligopeptidase-like enzyme PREPL | actives 0.68% (n = 320,000) | Q4J6C6 | inhibition, % at 5.96 µM | AID 2751 | recombinant PREPL, fluorescence polarization activity-based probe; in the data active = inhibition above about 43%;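 note: 0% = enzyme with DMSO and 100% = wells lacking enzyme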
Target sequence (Q4J6C6 whole entry, looked up): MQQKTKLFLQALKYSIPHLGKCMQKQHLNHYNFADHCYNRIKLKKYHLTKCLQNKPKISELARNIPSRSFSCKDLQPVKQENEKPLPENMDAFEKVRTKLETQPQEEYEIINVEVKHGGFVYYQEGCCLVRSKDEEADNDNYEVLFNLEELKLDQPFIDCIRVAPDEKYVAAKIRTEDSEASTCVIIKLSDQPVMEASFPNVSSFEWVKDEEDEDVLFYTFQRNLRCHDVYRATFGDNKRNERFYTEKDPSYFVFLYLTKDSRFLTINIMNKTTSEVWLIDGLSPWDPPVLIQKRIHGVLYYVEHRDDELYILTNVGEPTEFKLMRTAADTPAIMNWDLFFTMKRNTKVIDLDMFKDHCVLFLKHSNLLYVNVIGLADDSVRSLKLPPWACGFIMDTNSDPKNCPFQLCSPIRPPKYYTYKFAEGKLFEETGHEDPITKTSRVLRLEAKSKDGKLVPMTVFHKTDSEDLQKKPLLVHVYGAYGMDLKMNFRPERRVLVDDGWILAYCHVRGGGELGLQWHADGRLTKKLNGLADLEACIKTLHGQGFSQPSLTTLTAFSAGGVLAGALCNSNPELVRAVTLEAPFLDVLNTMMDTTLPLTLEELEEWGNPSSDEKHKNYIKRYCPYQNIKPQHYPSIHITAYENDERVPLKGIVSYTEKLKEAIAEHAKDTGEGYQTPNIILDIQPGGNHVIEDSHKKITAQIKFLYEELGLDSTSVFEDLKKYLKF
AI-2 QS mod: modulators of Vibrio harveyi AI-2 quorum sensing system. activity change, % at 7.5 µM. AID 2094. Vibrio harveyi JMH597 AI-2 luminescence/OD600 ratio, 9 h; active compounds read low; strain lacks LuxN and CqsS sensors; 0 = neutral-control median. actives 0.4% (n = 300,000); in the data active = activity change below about -75%, passing the limit was not always enough;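 note: luminescence divided by OD600 gain over 9 h not by final OD600 alone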
Starred values were filed as active, the others as inactive; i = inactive; . = not tested or not shown. This is a sample that favours compounds with a hit; in the whole collection about 5% have one here.

SMILES | CHT PAM | CHT inh | ALR inh | PREPL inhibitor | AI-2 QS mod
COC(=O)C1C(O)C(C)C(O)C(C)/C=C\C=C(/C)C(=O)Nc2c(C)c(OC(C)=O)c3c(c2O)C(=O)C(C)=C2OCOC(=C23)/C(C)=C/C(C)(O)C(O)C(C)C1O (stereo not drawn) | i | i | -32 | 0 | -150*
C=CCn1c(O)c(/C=N/NC(=O)CCCC)c(=O)[nH]c1=S | i | i | 90* | -3 | .
COc1ccc(/C=C2/C(=O)N(Cc3ccco3)C(=O)N(C(C)C)C2=O)cc1 | i | i | 15 | 3 | 42
Nc1ccc2c(c1)Cc1ccccc1-2 | i | i | 99* | 13 | 21
CCOc1cc2c(cc1OCC)-n1cccc1C(c1ccc(C)cc1C)NC2 (stereo not drawn) | i | i | -8 | 17 | 14
CC(=O)c1ccc2c(c1)C1C(Cl)C(Sc3ccccc3[N+](=O)[O-])CC1C(C(=O)O)N2 (stereo not drawn) | i | i | 95* | -1 | .
CN1CCN(c2ccc([N+](=O)[O-])c3cccnc23)CC1 | 7.1* | i | -18 | 1 | 6
CC(C)c1ccc(N=Nc2c(O)[nH]c(=O)[nH]c2=O)cc1 | i | i | -4 | 3 | .
CCC(C)C12CN3CCN(CC(C)(C3)C1=O)C2 (stereo not drawn) | i | i | -4 | 4 | 15
COC(=O)Cn1cc(C=C2C(=O)NC(=O)NC2=O)c2ccccc21 | i | i | 6 | -3 | 4
COCCNC(=O)N1[C@H]2CC[C@@H]1C(C(=O)OC)=C(c1cccc(C#N)c1)C2 | . | . | 1 | -1 | .
O=[As](O)(O)c1ccc(N=Nc2ccc(O)cc2)cc1 | i | i | 99* | . | 22
COc1cc(N)c(Cl)cc1C(=O)NC1CN2CCC1CC2 (stereo not drawn) | i | i | -1 | -2 | 0
CN(C)C=C1C(=O)N(C2CCCCC2)C(=O)N(C2CCCCC2)C1=O | i | -5.4* | -16 | 14 | 3
CCOc1cccc(N2C(=O)/C(=C/c3ccco3)C(=O)NC2=S)c1 | i | i | . | 0 | 15
Cc1nn(Cc2ccc(Cl)cc2Cl)c(Cl)c1C(=O)Nc1ccc(OC(F)F)cc1 | i | i | 6 | -1 | 13
N=C1c2ccccc2CN1c1ncccn1 | 7.9* | i | -9 | 18 | 14
O=c1[nH]c(=S)n(Cc2ccc(F)cc2)c(O)c1C=NCc1cccnc1 | i | i | -4 | -5 | -3
CCCCCCC[n+]1ccc(-c2cc[n+](CCCCCCC)cc2)cc1 | i | i | -2 | 16 | 18
CCOC(=O)c1cc(CC)sc1/N=C/c1c(O)[nH]c(=S)[nH]c1=O | i | i | 98* | -3 | 12
CCN(CC)C(=O)c1ccc(NC(=O)COc2ccc(-c3nn(C)c(=O)c4ccccc34)cc2)cc1 | i | i | 5 | 4 | .
O=c1[nH]c(=S)[nH]c(O)c1N=Nc1ccc(SC(F)F)cc1 | i | i | 98* | 12 | 18
CN1C(=O)N(C)C(=O)C2(Cc3cc([N+](=O)[O-])ccc3N(C)C2)C1=O | i | i | . | 2 | 11
Cc1cc(/C=C2/C(=O)NC(=O)N(Cc3ccco3)C2=O)c(C)n1-c1ccccc1 | i | i | 92* | -1 | 12
COCCNC(=O)Cn1cc(/C=C2\C(=O)NC(=O)N(c3cccc(C)c3C)C2=O)c2ccccc21 | i | i | 92* | -5 | 8
SMILES | CHT PAM | CHT inh | ALR inh | PREPL inhibitor | AI-2 QS mod
C=CCN1C(=O)/C(=C/c2cccs2)C(=O)NC1=S | i | i | 96* | -8 | 27
Cc1ccc(S(=O)(=O)N2CCCC2c2cccnc2)cc1 (stereo not drawn) | i | i | -6 | 12 | 14
Cn1nc(N)c2c1N=P(N1CCOCC1)(N1CCOCC1)N=C2c1ccccc1 | i | i | 12 | 3 | 22
O=C(NC1CCCCC1)Oc1cc2oc(=O)sc2cc1Cl | i | i | 92* | 1 | -35
CC1=C(C(=O)N2CCC3(CC2)OCCO3)C2(CCC(C)CC2)OC1=O (stereo not drawn) | i | i | -17 | 6 | 39
COP(=O)(OC)C1(Nc2ccc(C)cc2)CCCCC1 | i | i | 99* | -1 | 7
CCOc1ccc(-n2c(O)c(C=Nc3ccc(N(CC)CC)cc3)c(=O)[nH]c2=O)cc1 | i | i | -1 | 23 | 5
CN(C)[C@@H]1C(=O)C(C(N)=O)=C(O)[C@@]2(O)C(=O)C3=C(O)c4c(O)ccc(Cl)c4[C@@](C)(O)[C@H]3C[C@@H]12 | i | i | -27 | 10 | -111*
CC(C)N1C(=O)/C(=C/C=C/c2ccco2)C(=O)N(Cc2ccco2)C1=O | i | i | 98* | -6 | 8
CC(C)C1(C)N=C(c2nc3ccccc3cc2C(=O)O)NC1=O (stereo not drawn) | i | i | -3 | 4 | 37
Cc1cc(Br)ccc1N1C(=O)CC(=O)NC1=O | i | i | 85* | -1 | 13
O=C1OCc2cc(N=Nc3c(O)[nH]c(=O)[nH]c3=O)ccc21 | i | i | -20 | -7 | 26
COC(=O)C1=C(c2ccc(OC)c(OC)c2)C[C@@H]2CC[C@H]1N2C(=O)NCCc1ccccc1 | . | . | 3 | 13 | .
COc1cccc(-n2c(/C=C/c3ccc(O)c(O)c3)nc3ccccc3c2=O)c1 | i | i | 91* | 20 | 11
Cc1ccccc1-c1nc(CS(=O)CC(=O)N2CCC3(CC2)OCCO3)c(C)o1 (stereo not drawn) | i | i | 100* | 14 | 6
CCc1nn(CC(=O)N2CCC3(CC2)OCCO3)c(=O)c2cccn12 | i | i | 5 | 5 | 20
O=C(O)C12C3CCCC1C32c1ccccc1 (stereo not drawn) | i | i | 99* | -13 | 37
COc1cc(C)cc2oc(=O)c(CC(=O)N3C[C@H]4C[C@@H](C3)c3cccc(=O)n3C4)c(C)c12 | i | i | -5 | 25 | 3
Nc1c(C(=O)NCc2ccco2)c2nc3ccccc3nc2n1Cc1ccccc1 | i | i | 2 | 8 | 4
Cn1c(O)c(C(=Nc2ccccc2)SCc2ccccc2Cl)c(=O)n(C)c1=O | i | i | 96* | 6 | 5
CCN(CC)c1ccc(N=Cc2c(O)n(-c3ccccc3)c(=O)[nH]c2=O)cc1 | i | i | 81* | 16 | 42
COC(=O)C1=C(c2cc3ccccc3o2)C[C@@H]2CC[C@H]1N2C(=O)N1CCCCC1 | i | i | -9 | -1 | 4
CN(C)P1(N(C)C)=Nc2c(c(N)nn2C)C(c2ccccc2)=N1 | i | i | 86* | 8 | 17
C/C(=N\NC(=S)Nc1ccccc1)c1c(O)n(C)c(=O)n(C)c1=O | i | i | 92* | 5 | 12
COc1ccc2[nH]cc(CCN=C(N)N)c2c1 | i | i | 11 | -2 | 26
O=C1C(Cl)=CC(=Nc2ccc(O)cc2)C=C1Cl | . | . | 99* | 22 | .
Nc1nonc1C(=O)N/N=C/c1ccc([N+](=O)[O-])o1 | i | i | -21 | -2 | -84*
